# Measurements as given in PubChem BioAssay (EPA / NIEHS).
# Results filed as inconclusive are left out. Some compounds were tested as several samples or in several runs, with calls that do not always agree. Calls of active or inactive are those of the source. How the source made its calls, unless noted: active means hit-call score of the fitted dose curve at least 0.9, where 1 is the maximum; inactive means score below 0.9.
# Experiments:
# [1] = read-out: Signal transducer and activator of transcription 3 (Homo sapiens) (UniProt P40763); experiment: LTEA_HepaRG_STAT3: Life Technologies and Expression Analysis (LTEA) Assay for Signal transducer and activator of transcription (STAT3) using HepaRG (AID 2283529); settings: mRNA level, 48 h; actives raise or lower the signal
# In short: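 HepaRG, 48 h exposure, 8-pt half-log series (top 100 uM), 0.5% DMSO vehicle, duplicates. Readout: STAT3 transcript by Fluidigm qRT-PCR, housekeeping-normalized; bidirectional fit vs DMSO baseline.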
# [2] = read-out: solute carrier (SLCO1B1), SLCO1B1 (gene 10599); experiment: LTEA_HepaRG_SLCO1B1: Life Technologies and Expression Analysis (LTEA) Assay for solute carrier (SLCO1B1) using HepaRG (AID 2283530); settings: mRNA level, 48 h; actives raise or lower the signal
# In short: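 Gain or loss of SLCO1B1 mRNA is fitted against the 0.5% DMSO vehicle in human HepaRG liver cells treated 48 h at up to 100 uM in half-log steps. Expression comes from qRT-PCR normalized to endogenous controls.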
# [3] = read-out: sulfotransferase 2A1 (SULT2A1), SULT2A1 (gene 6822); experiment: LTEA_HepaRG_SULT2A1: Life Technologies and Expression Analysis (LTEA) Assay for sulfotransferase 2A1 (SULT2A1) using HepaRG (AID 2283531); settings: mRNA level, 48 h; actives raise or lower the signal
# In short: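 Cells were plated and cultured 48 h, switched to serum-free induction medium, then dosed in duplicate for 48 h (8 concentrations, max 100 uM). RNA was isolated and SULT2A1 expression measured by qRT-PCR; gain or loss of signal fitted relative to DMSO.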
# [4] = read-out: Transforming Growth Factor (TGFB1), TGFB1 (gene 7040); experiment: LTEA_HepaRG_TGFB1: Life Technologies and Expression Analysis (LTEA) Assay for Transforming Growth Factor (TGFB1) Transporter using HepaRG (AID 2283533); settings: mRNA level, 48 h; actives raise or lower the signal
# In short: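 Expression change of TGFB1 in human HepaRG cells is measured after a 48 h chemical exposure, up to 100 uM in 0.5% DMSO vehicle. Curves are fitted in both directions relative to the DMSO baseline.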
# TIMP1, TIMP1 (gene 7076) = experiment: LTEA_HepaRG_TIMP1: Life Technologies and Expression Analysis (LTEA) Assay for TIMP1 using HepaRG (AID 2283534); settings: mRNA level, 48 h; actives raise or lower the signal
# In short: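 We dosed human liver HepaRG cultures for 48 hours with up to 100 uM test chemical and measured TIMP1 expression by qRT-PCR. Activity in either direction is fitted relative to the 0.5% DMSO vehicle.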
# [5] = read-out: Tumor necrosis factor receptor 1 (TNFRSF1A), TNFRSF1A (gene 7132); experiment: LTEA_HepaRG_TNFRSF1A: Life Technologies and Expression Analysis (LTEA) Assay for Tumor necrosis factor receptor 1 (TNFRSF1A) using HepaRG (AID 2283535); settings: mRNA level, 48 h; actives raise or lower the signal
# In short: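 Expression of TNFRSF1A in human HepaRG liver cells was measured by qRT-PCR 48 h after chemical dosing (maximum 100 uM). Bidirectional curve fitting used 0.5% DMSO as baseline.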
# [6] = read-out: Thyroid Hormone Responsive (THRSP), THRSP (gene 7069); experiment: LTEA_HepaRG_THRSP: Life Technologies and Expression Analysis (LTEA) Assay for Thyroid Hormone Responsive (THRSP) using HepaRG (AID 2283536); settings: mRNA level, 48 h; actives raise or lower the signal
# In short: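 qRT-PCR read-out (Fluidigm TaqMan), housekeeping-normalized (ACTB/GAPDH/POLR2A). HepaRG, 48 h chemical exposure, 8-pt half-log series from 100 uM in 0.5% DMSO, duplicates. Bidirectional curve fit vs 0.5% DMSO baseline.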
# [7] = read-out: Cellular tumor antigen p53 (Homo sapiens) (UniProt P04637); experiment: LTEA_HepaRG_TP53: Life Technologies and Expression Analysis (LTEA) Assay for Tumor Protein P53 (TP53) using HepaRG (AID 2283537); settings: mRNA level, 48 h; actives raise or lower the signal
# In short: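 TP53 transcript measured by qRT-PCR, normalized to three housekeeping genes, after 48 h treatment of human HepaRG cultures with chemicals from 100 uM downward in half-log steps (0.5% DMSO vehicle, serum-free induction medium). Up- or down-regulation fitted against DMSO.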
# [8] = read-out: UDP glucuronosyltransferase (UGT1A1), UGT1A1 (gene 54658); experiment: LTEA_HepaRG_UGT1A1: Life Technologies and Expression Analysis (LTEA) Assay for UDP glucuronosyltransferase (UGT1A1) using HepaRG (AID 2283538); settings: mRNA level, 48 h; actives raise or lower the signal
# In short: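 mRNA induction or loss of UGT1A1, by TaqMan qRT-PCR, in duplicate HepaRG wells after 48 h exposure to half-log dilutions topping at 100 uM; DMSO (0.5%) served as baseline.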
# [9] = read-out: UDP glucuronosyltransferase (UGT1A6), UGT1A6 (gene 54578); experiment: LTEA_HepaRG_UGT1A6: Life Technologies and Expression Analysis (LTEA) Assay for UDP glucuronosyltransferase (UGT1A6) using HepaRG (AID 2283539); settings: mRNA level, 48 h; actives raise or lower the signal
# In short: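 Endpoint is UGT1A6 transcript induction or loss in a human liver cell line, quantified by TaqMan qRT-PCR 48 h after dosing. Concentrations ran from 100 uM downward in half-log steps in 0.5% DMSO; activity was fitted in both directions versus vehicle.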
# [10] = read-out: X-box binding protein 1 (XBP1), XBP1 (gene 7494); experiment: LTEA_HepaRG_XBP1: Life Technologies and Expression Analysis (LTEA) Assay for X-box binding protein 1 (XBP1) using HepaRG (AID 2283540); settings: mRNA level, 48 h; actives raise or lower the signal
# In short: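 Human HepaRG monolayers receive test chemical for 48 h across an eight-point half-log series starting at 100 uM. XBP1 mRNA gain or loss is scored against DMSO by qRT-PCR.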
# [11] = LTEA_HepaRG_LDH_cytotoxicity: Cytotoxicity Assessment in the Life Technologies and Expression Analysis (LTEA) Assay (AID 2283563; active means hit-call score of the fitted dose curve at least 0.9, where 1 is the maximum)
# In short: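 Human HepaRG hepatic cells are treated with test chemicals for 48 h at up to 100 uM in 0.5% DMSO. Cytotoxicity is scored from medium LDH against the vehicle control.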
# [12] = ATG_XTT_Cytotoxicity: Cytotoxicity Assessment in the Attagene TRANS-FACTORIAL HepG2 Assay (AID 2283584; active means hit-call score of the fitted dose curve at least 0.9, where 1 is the maximum)
# In short: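 Transfect HepG2 with GAL4-UAS reporter units, dose compound, incubate 24 h, then measure viable cell number by XTT. Fit concentration response against DMSO baseline.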
# [13] = TOX21_p53_BLA_p2_viability: Viability Assessment in the Tox21 HCT-116 p53 Agonism Beta-lactamase Assay, Phase 2 (AID 2283591; active means hit-call score of the fitted dose curve at least 0.9, where 1 is the maximum;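 further: compound exposure lasted 16 h at 37 °C; actives lower the ATP signal meaning cytotoxicity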)
# In short: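 HCT116 p53-bla cells, 4000/well, dosed after 5 h plating (217-fold dilution of DMSO stocks) and incubated 16 h at 37C. Viability taken as cellular ATP by CellTiter-Glo luminescence after 30 min RT; signal loss marks cytotoxicity.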
# [14] = target: Cellular tumor antigen p53 (Homo sapiens) (UniProt P04637); experiment: TOX21_p53_BLA_p2_ratio: Tox21 HCT-116 p53 Agonism Beta-lactamase Assay, Ratio, Phase 2 (AID 2283592; active means hit-call score of the fitted dose curve at least 0.9, where 1 is the maximum)
# In short: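 Cleaved-to-uncleaved substrate ratio (460 vs 530 nm) measured in HCT116 cells with an inducible beta-lactamase reporter linked to p53 activity. Compounds incubated 16 h at 37C before 2 h room-temperature CCF4-AM loading.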
# [15] = target: Cellular tumor antigen p53 (Homo sapiens) (UniProt P04637); experiment: TOX21_p53_BLA_p3_ratio: Tox21 HCT-116 p53 Agonism Beta-lactamase Assay, Ratio, Phase 3 (AID 2283596; active means hit-call score of the fitted dose curve at least 0.9, where 1 is the maximum)
# In short: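 Cells were seeded at 4000/well, rested 5 h at 37C, then dosed with DMSO compound solutions (217-fold dilution) for 16 h. CCF4-AM substrate was loaded for 2 h at room temperature, and the 460/530 nm emission ratio was fitted for gain of signal versus DMSO.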
# [16] = target: Cellular tumor antigen p53 (Homo sapiens) (UniProt P04637); experiment: TOX21_p53_BLA_p5_ratio: Tox21 HCT-116 p53 Agonism Beta-lactamase Assay, Ratio, Phase 5 (AID 2283599; active means hit-call score of the fitted dose curve at least 0.9, where 1 is the maximum)
# In short: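 HCT-116 p53-bla cells (4000/well) plated 5 h, dosed with compound (217-fold DMSO dilution) for 16 h at 37 C; CCF4-AM substrate 2 h at room temperature. Activity is the 460/530 nm emission ratio (405 nm excitation), fitted in gain-of-signal direction versus DMSO.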
# [17] = read-out: Transforming Growth Factor (TGFA), TGFA (gene 7039); experiment: LTEA_HepaRG_TGFA: Life Technologies and Expression Analysis (LTEA) Assay for Transforming Growth Factor (TGFA) using HepaRG (AID 2283532); settings: mRNA level, 48 h; actives raise or lower the signal
# In short: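 qRT-PCR read-out of TGFA transcript, normalized to three housekeeping genes, fitted bidirectionally against 0.5% DMSO baseline. Human HepaRG cultures received chemicals for 48 h at eight half-log concentrations, top 100 uM.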
# [18] = TOX21_p53_BLA_p3_viability: Viability Assessment in the Tox21 HCT-116 p53 Agonism Beta-lactamase Assay, Phase 3 (AID 2283593; active means hit-call score of the fitted dose curve at least 0.9, where 1 is the maximum;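 further: cells exposed to compound for 16 h before reading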)
# In short: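 HCT116 cells, 4000/well, dosed 5 h after plating by pin transfer (217-fold dilution from DMSO stock) and incubated 16 h at 37C, 5% CO2. Viability read as ATP luminescence with CellTiter-Glo after 30 min at room temperature.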
# [19] = TOX21_p53_BLA_p4_viability: Viability Assessment in the Tox21 HCT-116 p53 Agonism Beta-lactamase Assay, Phase 4 (AID 2283597; active means hit-call score of the fitted dose curve at least 0.9, where 1 is the maximum;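 further: hits lower the luminescence signal meaning cytotoxicity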)
# In short: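 Viability is taken as cellular ATP: after 16 h compound exposure of HCT116 cells and a 2 h room-temperature CCF4-AM substrate step, CellTiter-Glo reagent is added and luminescence is measured 30 min later.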
# Chain of Signal transducer and activator of transcription 3 (Homo sapiens) (P40763 whole entry, looked up): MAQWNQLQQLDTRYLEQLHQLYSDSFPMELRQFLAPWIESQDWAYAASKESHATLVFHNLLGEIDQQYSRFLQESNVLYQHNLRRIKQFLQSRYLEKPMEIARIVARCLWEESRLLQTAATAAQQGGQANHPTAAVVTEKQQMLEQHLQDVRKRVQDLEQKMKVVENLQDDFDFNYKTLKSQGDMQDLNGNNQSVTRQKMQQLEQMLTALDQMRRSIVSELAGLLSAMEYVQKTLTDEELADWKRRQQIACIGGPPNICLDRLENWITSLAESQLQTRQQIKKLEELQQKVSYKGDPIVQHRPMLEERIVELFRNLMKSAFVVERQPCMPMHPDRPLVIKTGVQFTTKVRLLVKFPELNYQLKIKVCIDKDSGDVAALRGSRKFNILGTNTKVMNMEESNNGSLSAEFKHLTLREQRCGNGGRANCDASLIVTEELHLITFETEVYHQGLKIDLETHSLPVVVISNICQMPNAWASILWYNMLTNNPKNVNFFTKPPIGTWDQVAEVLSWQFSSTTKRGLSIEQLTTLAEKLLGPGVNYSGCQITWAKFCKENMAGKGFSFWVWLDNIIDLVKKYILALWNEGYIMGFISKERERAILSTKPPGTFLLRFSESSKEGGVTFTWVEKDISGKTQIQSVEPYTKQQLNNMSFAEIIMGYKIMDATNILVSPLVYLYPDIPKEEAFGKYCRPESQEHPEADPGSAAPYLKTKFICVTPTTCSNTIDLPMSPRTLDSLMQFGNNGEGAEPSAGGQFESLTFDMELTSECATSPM
# Chain of Cellular tumor antigen p53 (Homo sapiens) (P04637 whole entry, looked up): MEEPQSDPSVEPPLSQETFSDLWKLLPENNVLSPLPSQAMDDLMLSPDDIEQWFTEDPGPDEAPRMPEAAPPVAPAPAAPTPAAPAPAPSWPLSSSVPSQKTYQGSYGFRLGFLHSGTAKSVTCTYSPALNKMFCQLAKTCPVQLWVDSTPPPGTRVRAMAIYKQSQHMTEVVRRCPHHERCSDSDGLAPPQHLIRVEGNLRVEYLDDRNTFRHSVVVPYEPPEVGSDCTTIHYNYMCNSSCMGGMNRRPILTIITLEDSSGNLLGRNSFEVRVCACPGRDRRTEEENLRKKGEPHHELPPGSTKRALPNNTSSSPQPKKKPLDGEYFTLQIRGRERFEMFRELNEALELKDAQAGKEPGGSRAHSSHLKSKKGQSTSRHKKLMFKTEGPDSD
smiles,measurement,setting,value
CCOC(=O)CCC(=O)OCC,outcome,[1],inactive
same,outcome,[2],inactive
same,outcome,[3],inactive
same,outcome,[4],inactive
same,outcome,"TIMP1, TIMP1 (gene 7076)",inactive
same,outcome,[5],inactive
same,outcome,[6],inactive
same,outcome,[7],inactive
same,outcome,[8],inactive
same,outcome,[9],inactive
same,outcome,[10],inactive
same,outcome,[11],inactive
same,outcome,[12],inactive
same,outcome,[13],inactive
same,outcome,[14],inactive
same,outcome,[15],inactive
same,outcome,[16],inactive
O=[N+]([O-])C(CO)(CO)CO,outcome,[1],inactive
same,outcome,[2],inactive
same,outcome,[3],inactive
same,outcome,[17],inactive
same,outcome,"TIMP1, TIMP1 (gene 7076)",inactive
same,outcome,[5],inactive
same,outcome,[6],inactive
same,outcome,[7],inactive
same,outcome,[8],inactive
same,outcome,[9],inactive
same,outcome,[10],inactive
same,outcome,[11],inactive
same,outcome,[13],inactive
same,outcome,[14],inactive
same,outcome,[18],inactive
same,outcome,[19],inactive
same,outcome,[16],inactive
NCCO,outcome,[1],inactive
same,outcome,[2],inactive
same,outcome,[3],inactive
same,outcome,[17],inactive
same,outcome,"TIMP1, TIMP1 (gene 7076)",inactive
same,outcome,[5],inactive
same,outcome,[6],inactive
same,outcome,[7],inactive
same,outcome,[8],inactive
same,outcome,[9],inactive
same,outcome,[10],inactive
same,outcome,[11],inactive
same,outcome,[14],inactive
same,outcome,[15],inactive
same,outcome,[16],inactive
Cc1ccc(C)c(C)c1,outcome,[1],inactive
same,outcome,[2],inactive
same,outcome,[3],inactive
same,outcome,[17],inactive
same,outcome,"TIMP1, TIMP1 (gene 7076)",inactive
same,outcome,[5],inactive
same,outcome,[6],inactive
same,outcome,[7],inactive
same,outcome,[8],inactive
same,outcome,[9],inactive
same,outcome,[10],inactive
same,outcome,[11],inactive
same,outcome,[12],inactive
same,outcome,[13],inactive
same,outcome,[14],inactive
same,outcome,[18],inactive
same,outcome,[15],inactive
same,outcome,[16],inactive
Cc1nc(C)nc(N2C[C@@H](C)N(c3ccnc([C@@H](C)O)n3)[C@@H](C)C2)n1,outcome,[1],inactive
same,outcome,[2],inactive
same,outcome,[3],inactive
same,outcome,"TIMP1, TIMP1 (gene 7076)",inactive
same,outcome,[5],inactive
same,outcome,[6],inactive
same,outcome,[7],inactive
same,outcome,[8],inactive
same,outcome,[9],inactive
same,outcome,[10],inactive
same,outcome,[11],inactive
same,outcome,[13],inactive
same,outcome,[14],inactive
same,outcome,[18],inactive
Cc1cccc([N+](=O)[O-])c1C,outcome,[1],inactive
same,outcome,[2],inactive
same,outcome,[3],inactive
same,outcome,[4],inactive
same,outcome,"TIMP1, TIMP1 (gene 7076)",inactive
same,outcome,[5],inactive
same,outcome,[6],inactive
same,outcome,[7],inactive
same,outcome,[8],inactive
same,outcome,[9],inactive
same,outcome,[10],inactive
same,outcome,[11],inactive
same,outcome,[13],inactive
same,outcome,[14],inactive
same,outcome,[18],inactive
same,outcome,[15],inactive
same,outcome,[19],inactive
same,outcome,[16],inactive
O=C(O)Cc1ccccc1Nc1c(Cl)cccc1Cl,outcome,[1],inactive
same,outcome,[2],inactive
same,outcome,[3],inactive
same,outcome,"TIMP1, TIMP1 (gene 7076)",inactive
same,outcome,[5],inactive
same,outcome,[6],inactive
same,outcome,[7],inactive
same,AC50,[8],6.2 µM (active)
same,outcome,[9],inactive
same,outcome,[10],inactive
same,outcome,[11],inactive
same,outcome,[12],inactive
same,outcome,[13],inactive
same,AC50,[14],68.9 µM (active)
same,outcome,[14],inactive
same,outcome,[18],inactive
same,AC50,[15],86 µM (active)
same,outcome,[15],inactive
same,AC50,[19],46.1 µM (active)
same,AC50,[16],86.4 µM (active)
same,outcome,[16],inactive
C[C@]12C=CC(=O)C=C1CC[C@@H]1[C@@H]2C(=O)C[C@@]2(C)[C@H]1CC[C@]2(O)C(=O)CO,outcome,[1],inactive
same,outcome,[2],inactive
same,outcome,[3],inactive
same,outcome,"TIMP1, TIMP1 (gene 7076)",inactive
same,outcome,[5],inactive
same,outcome,[6],inactive
same,outcome,[7],inactive
same,AC50,[8],50 µM (active)
same,outcome,[9],inactive
same,outcome,[10],inactive
same,outcome,[11],inactive
same,outcome,[12],inactive
same,outcome,[13],inactive
same,outcome,[14],inactive
same,outcome,[18],inactive
same,outcome,[19],inactive
same,outcome,[16],inactive
